Shiga inhibitor: inhibitors of Shiga toxin in Vero cells; inhibition, % at 38.7 µM; Vero cells, Shiga toxin protein synthesis inhibition reporter; 290,000 compounds, 9.2% hits; in the data active means inhibition mostly above about 28%, no sharp cut-off; inactive means mostly below about 43%; further: 0% is about no effect
SARS PLP yeast: blocks SARS-CoV papain-like protease in a yeast assay | 330,000 compounds, 0.19% hits | AID 485353 | S. cerevisiae expressing SARS-CoV PLpro, growth rescue | Potency, µM (doses to about 32.9 µM), without a hit: at the top dose activity, positive = growth rescue, actives largely listed as activators; calls by dose curve; further: potency means the concentration at half of the fitted maximal effect; 0% is about no effect; nearly all actives have a fitted effect of over 55% in size
Cycloheximide cs: counter-screen hit for Shiga toxin inhibitors, cycloheximide | cell reporter, cycloheximide protein synthesis inhibition counterscreen | max response, % | 300,000 compounds, 12% hits; in the data active means max response mostly above about 13%, no sharp cut-off; inactive means mostly below about 14%; further: read at 38.3 µM for the half of the compounds with a filed dose; 0% is about no effect
AMA1 RON2 block: AMA1-RON2 (P. falciparum) interaction inhibition | 360,000 compounds, 0.2% hits | Potency, µM (titrated, usually from 58.2 µM), for inactives: at the highest dose activity change, negative = inhibition, hits mostly inhibitors | AlphaScreen AMA1-biotinylated RON2 peptide binding;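 further: potency means the concentration at half of the fitted maximal effect; 0% = vehicle wells and -100% = peptide control; nearly all actives have a fitted effect of over 45% in size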
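AMA1 (3D7) with his tag at 25 nM final met compounds first, then biotinylated RON2 peptide at 25 nM; detection used donor plus acceptor beads, 10 µg/mL apiece, read by AlphaScreen after 30 min at room temperature.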
Pf growth 48h: P. falciparum growth inhibition at 48 hours (one generation). P. falciparum luciferase growth in erythrocytes, 48 h. 310,000 compounds, 5.9% hits. AID 504832. Potency, µM (highest dose often 28.7 µM), without a hit: at the top dose activity change, negative = inhibition, hits mostly inhibitors; further: potency means the concentration at half of the fitted maximal effect; on the % scale 0 is the no-effect control and ±100 the full control effect
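A one-generation exposure of luciferase-tagged malaria parasites in RPMI 1640/Albumax erythrocyte culture, 37 C and 5% CO2. Inhibition is inferred from decreased luminescence after adding detection reagent.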
Pf growth 96h: P. falciparum growth inhibition at 96 hours; P. falciparum luciferase reporter growth, 96 h; Potency, µM (top dose mostly 28.7 µM), for inactives: at the top dose activity change, negative = inhibition, most hits filed as inhibitors; 320,000 compounds, 6.9% hits; further: potency means the concentration at half of the fitted maximal effect; on the % scale 0 is the no-effect control and ±100 the full control effect
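Plates of compound plus infected erythrocytes (2% hematocrit, 0.05% parasitemia final) incubate 96 hours, 37 C, 5% CO2. Detection reagent added; reduced luminescence from the parasites' luciferase reporter flags inhibition.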
* = called active by the depositor; ? = inconclusive; . = not tested or not shown; ! = repeats disagree; [ ] = another dose, or the depositor's remark. A selection: hits, their analogues and other compounds. The true share with any hit is near 19%. Unless noted, the call rests on the fitted dose curve; in most records, active means well fitted curve in the direction sought with a large enough effect; inconclusive means small, poorly fitted or top-dose-only effect, or another doubt; inactive means no such curve, though single readings can be large; an effect the other way counts as inactive or inconclusive.

SMILES | Shiga inhibitor | SARS PLP yeast | Cycloheximide cs | AMA1 RON2 block | Pf growth 48h | Pf growth 96h
CCN(CC)c1cc2nc(C)n(Cc3ccccc3)c(=O)c2cc1NC(=O)C1CC1 | 1 | 9% | -2 | 0% | 7.4µM* | 18%
CC(Cc1ccc(Cl)cc1)N1CCC(n2nccc2NC(=O)C2CCCC2)CC1 (stereo not drawn) | -4 | 2% | -3 | 5% | 10µM* | ?
Cc1ccc(S(=O)(=O)CCC(=O)Nc2nnc(-c3ccccc3S(C)(=O)=O)o2)cc1 | . | -6% | . | 65% | -29% | ?
Nc1cc(=O)nc(SCC(=O)Nc2ccccc2Cl)n1-c1ccccc1 | -17 | 4% | -2 | 14% | 2% | 34%
O=C(CSc1n[nH]c(-c2ccccc2Br)n1)NCCN1C(=O)CSC1=O | -4 | -21% | -2 | 8% | 19% | -4%
COc1ccc2[nH]c3c(c2c1)CCC/C3=N\N | 8 | 0% | 9.7* | 14% | 40% | 77%
Cc1ccc(NC(=O)CN(C)C(=O)Nc2ccc(C)cc2)cc1 | 69* | -4% | 22* | -5% | 34% | 45%
O=C(CC(C(=O)NCc1ccccc1)c1nc2ccccc2c(=O)[nH]1)NCc1ccccc1 (stereo not drawn) | 8 | 0% | -1 | 0% | ? | 12%
COc1ccc(N2CCc3c(C)nc4c(OC)cc(OC)cc4c32)c(OC)c1 | -14 | -4% | -2 | 1% | ? | 15µM*
O=C1C(C=Nc2ccccc2)=C(O)c2ccccc21 | 173* | -6% | 29* | -8% | 36% | .
CC(C)[C@H](N)c1nnc(SC/C=C/c2ccccc2)o1 | -8 | -2% | -4 | 28% | -1% | 58%
Cc1ccc(NC(=O)CN(C)C(=O)CCOc2cccc(C)c2)cc1 | -3 | -21% | -2 | 0% | 20% | -2%
O=C(Nc1cc(-c2nc3ccccc3s2)ccc1Cl)c1ccc2c(c1)OCO2 | 52* | 2% | 27* | 26% | 52% | 36%
COc1ccc(O)c(-c2cc(C(F)(F)C(F)F)nc(-c3ccccc3)n2)c1 | 18 | -2% | -1 | -7% | 13µM* | 2.9µM*
CCOCCCN1CC(=O)N2[C@@H](Cc3c([nH]c4ccccc34)C2(C)C)C1=O | -6 | 2% | -5 | -6% | -17% | 4%
COc1ccc(OC)c(S(=O)(=O)N2CCC(C(=O)Nc3cccc(C(F)(F)F)c3)CC2)c1 | -9 | 3% | 0 | 0% | ? | 24%
CC(C)CCOP(=O)(c1ccc(N(C)C)cc1)C(O)c1ccccc1F (stereo not drawn) | -26 | 1% | -3 | -15% | 2.9µM* | ?
COc1ccc(N2CCc3c(C)nc4c(OC)cc(OC)cc4c32)cc1 | 3 | -1% | -1 | -6% | ? | ?
O=C(CSc1nc2ccccc2n1S(=O)(=O)c1cccc([N+](=O)[O-])c1)NCc1cccs1 | 18 | -12% | 27* | 6% | 30% | -13%
O=C1CCN(S(=O)(=O)c2ccccc2)CCN1CCOCc1ccccc1 | -8 | 4% | -2 | 15% | -6% | 9.3µM*
CN1CC[C@@]2(C)c3cc(O)ccc3N(C)[C@@H]12 | . | . | . | -14% | . | .
COc1ccc(CCC(=O)NCCNC(=O)CCc2ccc(OC)cc2)cc1 | . | -4% | -2 | 0% | -2% | 256%
CCc1ccc(C(O)c2ncc(-c3ccc4ccccc4c3)[nH]2)cc1 (stereo not drawn) | . | . | . | 4% | . | .
CCOc1ccc(S(=O)(=O)Nc2ccccc2C(=O)N2CCOCC2)cc1 | -5 | 1% | -5 | -17% | 14% | 1%
CCS(=O)(=O)c1ccc(-c2cccc(NC(=O)c3ccco3)c2)nn1 | . | 0% | . | 16% | ? | ?
SMILES | Shiga inhibitor | SARS PLP yeast | Cycloheximide cs | AMA1 RON2 block | Pf growth 48h | Pf growth 96h
CCCCN(C)CCOc1ccccc1OCC | 9 | -3% | 4 | -17% | 11% | ?
COc1cccc(CNC(=O)CN2C(=O)CSc3ccc(S(=O)(=O)N4CCCC4)cc32)c1 | -1 | -2% | 2 | 7% | ? | 15%
CCCCNC(=O)C1(C)CCN1C(=O)c1oc2ccccc2c1C (stereo not drawn) | . | . | . | 8% | . | .
COc1ccc(C(CNC(=O)C2COc3ccccc3O2)N2CCCC2)cc1 (stereo not drawn) | . | 1% | . | -12% | -24% | ?
CCOc1ccc(-c2cccc(NC(=O)c3ccco3)c2)nn1 | . | -5% | . | 12% | ? | 10µM*
O=C(Nc1cccc2nsnc12)c1ccc2c(c1)OCCO2 | 108* | -4% | 30* | 56% | 156% | 15%
O=C(NCCCCc1ccccc1)C1CC(c2ccccc2C(F)(F)F)=NO1 (stereo not drawn) | 12 | -4% | -3 | 8% | 43% | 45%
COc1ccccc1S(=O)(=O)N(C)C[C@H]1OCc2cnnn2CCCC(=O)N([C@@H](C)CO)C[C@H]1C | . | . | . | 8% | . | .
CCOc1ccc(-c2cccc(NC(=O)COc3ccc(Cl)cc3)c2)nn1 | 18 | 0% | 11 | 10% | -11% | ?
O=C1c2ccccc2C(=O)N1Cc1nc2ccccc2c(=O)n1-c1ccc(Br)cn1 | 1 | -5% | -4 | -8% | 29% | 7.4µM*
COc1cccc(CNC(=O)CCC2CCCN(C(=O)c3cc4ccccc4o3)C2)c1 (stereo not drawn) | 68* | 0% | 48* | 11% | 196% | ?
COc1ccc(N2CCc3c(C)nc4c(OC)cccc4c32)cc1 | 27 | 3% | -6 | 5% | ? | ?
C[C@@H]1c2cccc(O)c2C(O)=C2C(=O)[C@@]3(O)C(O)=C(C(N)=O)C(=O)[C@@H](N(C)C)[C@@H]3[C@@H](O)[C@@H]21 | . | . | . | . | 7.6µM* | 1.5µM*
Cc1ccc(NC(=O)CN(C)Cc2ccc(Cl)cc2)cc1 | -15 | -1% | -1 | -3% | -8% | 21%
O=C(c1ccc(S(=O)(=O)N2CCc3ccccc3C2)cc1)N1CCCCC1 | 1 | -2% | -1 | 12% | ? | 12%[5.75 µM]
Cc1ccc(NC(=O)CN(C)C(=O)/C=C/c2cccs2)cc1 | -3 | -3% | 9.6* | 2% | 16% | ?
CCC(C)(C)NC(=O)C(c1ccc(OC)cc1)N(Cc1cccs1)C(=O)CCC(=O)Nc1cc(C)on1 (stereo not drawn) | -5 | 7% | -1 | -20% | 10µM* | 3%
O=C1C=C(C#Cc2ccccc2)C[C@@H](c2ccc(F)cc2)C1 | . | . | . | 6% | . | .
COc1ccc(C(=O)OCCOc2ccccc2C(C)=O)c(O)c1 | 41 | -2% | 13* | 0% | 0% | -15%
COc1ccc(C(=O)N2CCCC(CCC(=O)NCc3ccc(F)c(F)c3)C2)o1 (stereo not drawn) | 94* | -1% | 26* | -2% | 16% | 11%
Cc1cccc(C)c1NC(=O)CN(C)C(=O)/C=C/c1cccs1 | -3 | 2% | 0 | -4% | 8% | 8%
Cc1cccnc1Nc1nc(-c2ccccc2)cs1 | 104* | 5% | 67* | 0% | -42% | 5%
